# Reference: PubChem BioAssay (Tox21)
# Results filed as inconclusive are left out. Where a structure was tested more than once in an assay, its records may differ in their call. Calls of active or inactive are those of the source. Unless noted, calls follow the shape of the full dose curve.
# Test system: not listed separately
# Assay: qHTS assay to identify small molecule agonists of the estrogen related receptor signaling pathway with the pleiotropic PPARgamma coactivator (PGC) from Tox21 10K library (AID 1224842; active = well fitted activation curve with a large enough effect in the repeat runs; also: nearly all actives have a fitted effect of over 15% in size)
# Conditions: PGC/ERR reporter cell line, luciferase ONE-Glo, 18 h; series mostly up to 92.4 µM; activation: at the top concentration
# Summary of the method: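 Luminescence from One-Glo (30 min, room temperature) measured after PGC/ERR cells had 18 h at 37 C with pinned compound (23 nL in DMSO). Cells had been seeded at 2,000 per well and pre-incubated 6 h.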
# % is scaled to controls: 0 for no effect and ±100 for the full control effect; potency is read from the fitted curve at half-maximal effect.
Compound,activation,Potency
C=C[C@](C)(O)CC[C@@H]1[C@@]2(C)CCCC(C)(C)[C@@H]2CC[C@@]1(C)O,-17.6% (inactive),–
Clc1ccc(C(Cn2ccnc2)OCc2c(Cl)cccc2Cl)c(Cl)c1 (centres undefined),-11.9% [at 42.5 µM] (inactive),–
Cc1nc(Nc2ncc(C(=O)Nc3c(C)cccc3Cl)s2)cc(N2CCN(CCO)CC2)n1,–,0.0944 µM (active)
Cc1ccc(CCn2c3c(c4cc(Cl)ccc42)CN(C)CC3)cn1,–,9.44 µM (active)
NC(=O)c1nc(-c2cccc(-c3cc(F)ccc3OCC(F)(F)C(F)(F)F)c2)n[nH]1,-22.3% (inactive),–
CCOC(=O)C1=C(C)NC(C)=C(C(=O)OCC)C1c1ccccc1/C=C/C(=O)OC(C)(C)C,-17.6% [at 42.5 µM] (inactive),–
Oc1c(Br)cc(Br)c2cccnc12,–,29.8 µM (active)
CCC(C)(C)c1cc(O)c(C(C)(C)CC)cc1O,-23.8% (inactive),–
CCCOc1sc(C(=O)N2CCC(c3cc(CN)ccc3F)CC2)c(C)c1Br,-36.4% (inactive),–
CC(=O)OC(OC(C)=O)c1ccc([N+](=O)[O-])o1,-40.1% (inactive),–

# Molecular target: Thyrotropin receptor (Homo sapiens) (UniProt P16473)
# Sequence (P16473 whole entry, looked up): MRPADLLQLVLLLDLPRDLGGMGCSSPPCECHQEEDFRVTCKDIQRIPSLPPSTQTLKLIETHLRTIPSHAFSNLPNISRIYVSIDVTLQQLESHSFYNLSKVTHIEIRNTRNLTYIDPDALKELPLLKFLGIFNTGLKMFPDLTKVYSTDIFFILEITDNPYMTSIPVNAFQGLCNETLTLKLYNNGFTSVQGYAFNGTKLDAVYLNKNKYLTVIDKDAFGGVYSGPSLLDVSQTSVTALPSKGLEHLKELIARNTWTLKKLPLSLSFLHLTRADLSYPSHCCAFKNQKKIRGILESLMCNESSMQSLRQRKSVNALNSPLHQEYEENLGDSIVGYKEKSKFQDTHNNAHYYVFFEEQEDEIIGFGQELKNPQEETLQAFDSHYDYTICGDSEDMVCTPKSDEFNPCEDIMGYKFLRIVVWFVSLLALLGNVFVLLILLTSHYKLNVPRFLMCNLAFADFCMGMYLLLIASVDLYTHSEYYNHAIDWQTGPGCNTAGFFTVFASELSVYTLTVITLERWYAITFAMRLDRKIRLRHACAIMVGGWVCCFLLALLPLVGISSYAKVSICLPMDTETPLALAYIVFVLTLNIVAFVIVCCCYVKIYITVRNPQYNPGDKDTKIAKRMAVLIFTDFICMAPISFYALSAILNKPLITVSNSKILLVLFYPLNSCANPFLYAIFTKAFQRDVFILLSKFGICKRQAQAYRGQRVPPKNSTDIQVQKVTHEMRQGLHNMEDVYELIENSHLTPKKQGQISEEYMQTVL
# Assay: qHTS assay to identify small molecule agonists of the thyroid stimulating hormone receptor (TSHR) signaling pathway (AID 1224843); also: nearly all actives have a fitted effect of over 45% in size
# Conditions: TSHR-HEK293 cells, cAMP HTRF, agonist mode, 30 min; series mostly up to 92.4 µM; activation: at the top concentration
# Summary of the method: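 A cell-based cAMP HTRF format was run in TSHR-transfected HEK293 cells, 800 per well. Treatment: 30 min, room temperature. Detection: 1 h with labelled cAMP and anti-cAMP cryptate. Concentration-response over 15 points, three replicates.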
Compound,activation,Potency
Clc1cccnc1,-9.26% (inactive),–
C=C[C@](C)(O)CC[C@@H]1[C@@]2(C)CCCC(C)(C)[C@@H]2CC[C@@]1(C)O,–,19.3 µM (active)
Cc1nc(Nc2ncc(C(=O)Nc3c(C)cccc3Cl)s2)cc(N2CCN(CCO)CC2)n1,-4.27% [at 42.5 µM] (inactive),–
Clc1nc2ccccc2s1,-15.7% (inactive),–
COCC(=O)O[C@]1(CCN(C)CCCc2nc3ccccc3[nH]2)CCc2cc(F)ccc2[C@@H]1C(C)C,-13.5% [at 42.5 µM] (inactive),–
CC(C)=CC1CC(C)CCO1 (centres undefined),7.16% (inactive),–
CCC(=O)CC(C)CC (centres undefined),6.29% [at 0.349 µM] (inactive),–
O=Cc1ccc(F)cc1,3.25% (inactive),–
Cc1cn[nH]c1,-10.8% [at 42.5 µM] (inactive),–
CCOB(OCC)OCC,-11.1% (inactive),–
CCCCC(CC)COC(=O)c1ccc(O)cc1 (centres undefined),–,inactive
NC(=O)c1nc(-c2cccc(-c3cc(F)ccc3OCC(F)(F)C(F)(F)F)c2)n[nH]1,15.1% (inactive),–
CCOC(=O)C1=C(C)NC(C)=C(C(=O)OCC)C1c1ccccc1/C=C/C(=O)OC(C)(C)C,8.77% [at 42.5 µM] (inactive),–
Oc1c(Br)cc(Br)c2cccnc12,-1.56% [at 42.5 µM] (inactive),–
CCC(C)(C)c1cc(O)c(C(C)(C)CC)cc1O,-5.94% (inactive),–
CCCCCCCC(C)=O,-19.8% (inactive),–
CC(=O)OC(OC(C)=O)c1ccc([N+](=O)[O-])o1,–,27.8 µM (active)
Cc1cc(C)c(C=O)c(C)c1,0.0789% (inactive),–
C/C=C/C=N/NC(=O)c1ccncc1,-3.57% [at 42.5 µM] (inactive),–
CCCCCCC(C)Nc1ccc(Nc2ccccc2)cc1 (centres undefined),16% (inactive),–
COc1ccc(-n2nc(CCC(=O)N(C)O)cc2-c2ccc(Cl)cc2)cc1,-2.08% [at 42.5 µM] (inactive),–

# Test system: not listed separately
# Assay: qHTS assay to identify small molecule agonists of the hypoxia (HIF-1) signaling pathway - cell viability counter screen (AID 1224844); also: nearly all actives have a fitted effect of over 50% in size
# Conditions: HRE-bla ME-180 viability, CellTiter-Glo luminescence, 17 h; series mostly up to 76.8 µM; activity change, negative = cytotoxicity: at the top concentration
# Summary of the method: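 HRE-bla ME-180; 0.5% dFBS; cpd 17 h, 37C, 5% CO2; CellTiter-Glo lum., 30 min RT, post-FRET read, same wells.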
Compound,"activity change, negative = cytotoxicity",Potency
Clc1cccnc1,0.191% (inactive),–
C=C[C@](C)(O)CC[C@@H]1[C@@]2(C)CCCC(C)(C)[C@@H]2CC[C@@]1(C)O,–,49 µM (active)
Clc1ccc(C(Cn2ccnc2)OCc2c(Cl)cccc2Cl)c(Cl)c1 (centres undefined),–,23.9 µM (active)
Cc1nc(Nc2ncc(C(=O)Nc3c(C)cccc3Cl)s2)cc(N2CCN(CCO)CC2)n1,-12.7% [at 35.3 µM] (inactive),–
Clc1nc2ccccc2s1,3.19% (inactive),–
O=C(O)CCn1c2c(c3ccccc31)C[C@H](NS(=O)(=O)c1ccc(F)cc1)CC2,0.6% [at 35.3 µM] (inactive),–
S=C(SSSSSSC(=S)N1CCCCC1)N1CCCCC1,–,3.41 µM (active)
CCC(=O)CC(C)CC (centres undefined),2.65% [at 0.29 µM] (inactive),–
O=Cc1ccc(F)cc1,0.627% (inactive),–
CCOC(=O)N1CCC(=C2c3ccc(Cl)cc3CCc3cccnc32)CC1,–,54.9 µM (active) and inactive
Clc1ccccc1CN1CCc2sccc2C1,-5.3% [at 35.3 µM] (inactive),–
CCOB(OCC)OCC,8.23% (inactive),–
CCCCC(CC)COC(=O)c1ccc(O)cc1 (centres undefined),–,49 µM (active)
CC(=O)Nc1ccc(O)cc1,–,inactive
C=CC(=C)CCC=C(C)C,1.71% (inactive),–
c1ccc(Sc2ccccc2)cc1,11% (inactive),–
CCCOc1sc(C(=O)N2CCC(c3cc(CN)ccc3F)CC2)c(C)c1Br,–,28.3 µM (active)
CCCCCCCC(C)=O,4.55% (inactive),–
Cc1cc(C)c(C=O)c(C)c1,1.22% (inactive),–
COc1ccc(-n2nc(CCC(=O)N(C)O)cc2-c2ccc(Cl)cc2)cc1,–,19 µM (active)

# Test system: not listed separately
# Assay: qHTS assay to identify small molecule agonists of H2AX (AID 1224845; active = well fitted activation curve with a large enough effect in the signal ratio in the repeat runs, not every such curve was filed as active; the % refers to the signal ratio)
# Conditions: CHO-K1 phospho-H2AX Ser139 HTRF, 3 h; series mostly up to 154 µM; activation (H2AX phosphorylation): at the top concentration
# Summary of the method: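 Phospho-H2AX Ser139 measured by HTRF (ex 320 nm; em 665 and 620 nm) after 24 hr antibody incubation. Compounds, 15 concentrations, 0.76% DMSO, were applied to CHO-K1 cells for 3hr at 37C before lysis.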
Compound,activation (H2AX phosphorylation),Potency
Clc1cccnc1,-4.89% (inactive),–
C=C[C@](C)(O)CC[C@@H]1[C@@]2(C)CCCC(C)(C)[C@@H]2CC[C@@]1(C)O,1.34% (inactive),–
Cc1nc(Nc2ncc(C(=O)Nc3c(C)cccc3Cl)s2)cc(N2CCN(CCO)CC2)n1,–,55.2 µM (active)
COCC(=O)O[C@]1(CCN(C)CCCc2nc3ccccc3[nH]2)CCc2cc(F)ccc2[C@@H]1C(C)C,–,49.2 µM (active)
CC(C)=CC1CC(C)CCO1 (centres undefined),0.139% (inactive),–
CCC(=O)CC(C)CC (centres undefined),0.83% [at 0.582 µM] (inactive),–
Cc1ccc(CCn2c3c(c4cc(Cl)ccc42)CN(C)CC3)cn1,-0.335% [at 70.9 µM] (inactive),–
Cc1cn[nH]c1,-3.12% [at 70.9 µM] (inactive),–
CCOB(OCC)OCC,1.09% (inactive),–
CCCCC(CC)COC(=O)c1ccc(O)cc1 (centres undefined),1.73% (inactive),–
NC(=O)c1nc(-c2cccc(-c3cc(F)ccc3OCC(F)(F)C(F)(F)F)c2)n[nH]1,2.5% (inactive),–
CC(CN(C)C)CN1c2ccccc2CCc2ccccc21 (centres undefined),-3.21% [at 70.9 µM] (inactive),–
CCCCCCCC(C)=O,-0.26% (inactive),–
